In all, about 31,000 sequences went through this assay and about 1,400 (4.5%) were called active. The full list was thinned out, with actives kept by preference. A number with no mark means an inactive call.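 The calls were made as follows: active = median seed-adjusted z-score above 1 or below -1; inactive = the rest.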

A short description of the experiment: Novel Modifiers of Survival Motor Neuron (SMN) Protein: Gene Identification via Genome-wide siRNA Screen.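 Also: luminescence tracks full-length SMN protein made from the SMN2 reporter.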 The conditions noted are these: HEK293T SMN2-luciferase reporter, siRNA knockdown, 72 h; actives lie on both sides. Summed up:
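Steps: spot 1 pmol siRNA, add Lipofectamine RNAiMax in serum-free DMEM, seed HEK293T SMN2–luciferase reporter cells; incubate 72 h at 37 °C; add ONE-Glo; normalize luminescence to control siRNA, log10, MAD. Candidates: |MAD| > 1.0.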
For GAAUAGAGGAUAUCCUUGATT against KYNU, the median seed-adjusted z-score was 0.00735.
For the sequence CAGGAGUGAUUAAACGGUUTT against GNAI3, the median seed-adjusted z-score was 0.0656.
The same measure for CGUCCAAGAUCGAACCCAUTT against HIRA: 0.286; for GACUAGCUGCUGAUAAGAATT against CKAP5: -1.87 (active); for AGACUUUAAGGAGAAAACATT against YAF2: 0.
On to GGAAUGCUAAGUUCCGAGATT against ARFGAP1, for which the median seed-adjusted z-score was 0.123.
Take GAUUUUCACUUGCAACUCATT against PDP2: the median seed-adjusted z-score is -0.0726.
To GCAAGUGUUUUGAUCAAAATT against ZNF662 belongs 0.352; to GGAGGAAUCUCGAAUGCGATT against CNOT1, 1.2 (active).
To CGUGGUACCAGACAUCUGATT against CCL17 belongs 0.178.
With GAGAAAAUCUAUAUCCGGATT against NR2C2, the median seed-adjusted z-score is -0.498.
GGGUAUGAGAUAUGCGGUATT against TYW1: the median seed-adjusted z-score is 0.201.
Take GGACGACACGUUCUACCUGTT against ENDOG: the median seed-adjusted z-score was -0.336.
To GGUGAAUAUUUAUCGUCUATT against CHD1 belongs -1.03 (active); to GAUCGACUGCUAGAGAGUATT against DCLK1, 0.193.
Turning to CUAUCCACCAUACAUUUCATT against NTM, the median seed-adjusted z-score was 0.
Regarding CAACGAUGCUAGAAGAAUUTT against PCOLCE2, the median seed-adjusted z-score was -1.15 (active).
Regarding CAGUGUUAGUGGAUUCAGATT against TMEM87B, the median seed-adjusted z-score was -0.51.
For the sequence CCAUUGAUGGAGUCAGAUUTT against POLD2, the median seed-adjusted z-score is 0.97.
GUUUAUUUCGUACACUAAATT against KTI12: the median seed-adjusted z-score was 0.0814.
The same measure for CCAGGUCCAUGGAAAGAAATT against NEIL2: -0.256; for GCUUCAUUGUGGACCGGCATT against GALNTL4: 0.
The same measure for UCACUGUGCUACAUCAUCATT against MYL7: -1.21 (active); for GGGACUAUUCCAAAACCCATT against FLAD1: 0.367.
To ACAGAACUCGGGACCUUUUTT against H6PD belongs 0.069; to AGGCCUAUAUUGAAGGAGATT against DGKG, 0.227; to GGACUAAGUGAAGAGCUUATT against NFYB, -0.29.
For the sequence GAUCCUAAUAUGAAGUUAUTT against FUBP1, the median seed-adjusted z-score is -1.52 (active).
The same measure for AGAUUAAGGAUAUGGAUGATT against CHRNA9: -0.454.
The same measure for GCAAAGCUAUUGCAUUGAATT against HSDL2: -0.0717.
For the sequence CAGACUUAUUACUAGAUGATT against PRDX5, the median seed-adjusted z-score was -0.0386.
To CGGCGUCUCUACUACGUCUTT against CLEC11A belongs -1.1 (active).
The same measure for GGACUGGGAUGAUACACCUTT against SBF2: 0.569.
The same measure for GAGACCUAAUGUUUCAUAUTT against PRKCI: 0.386; for GAACUAUCAGAGCAGUUUUTT against LONP2: 1.52 (active).
For the sequence GCCUGAUAACGUAAUAACATT against ARSA, the median seed-adjusted z-score is 0.0938.
To CCAAUUCCAGGUUAACUUUTT against S100A7A belongs 0.212; to GGAACGUGGUACUUAGUUATT against HMGCS1, 0.0596; to CAAUUGGAAUCGUCUUUUUTT against UBAC2, 0.611.
Regarding GGCUAUCUGCUGAAGCGCATT against RASAL1, the median seed-adjusted z-score is -0.089.
GACGUGGAGUUGAUAAAGATT against DSC3: the median seed-adjusted z-score was 0.18.
On to CCAUCCCAAAUUUACAACATT against SARS2, for which the median seed-adjusted z-score was 0.524.
GGUGGAUGGUAAUAAGGAATT against CTPS2: the median seed-adjusted z-score was 1.08 (active).
Take ACAUCUCACGGAUCCUUAATT against PAX4: the median seed-adjusted z-score was 0.0811.
To GGAUAAUACAGAAGCAGAATT against SAP30BP belongs -0.257.
Take GAGACCUAACUGUACGUGATT against TSG101: the median seed-adjusted z-score is 1.48 (active).
Consider CCGUCAUGGUUGAUGGAGATT against SEMA4D, for which the median seed-adjusted z-score was 0.309.
To GCACUGUCUUUGUAUCUGATT against SFXN2 belongs 0.365; to GGAUAUAAUGAGAUAUGUUTT against ETF1, -1.12 (active); to CCAUUGUCACGGGCUUGUATT against ENPP3, 0.66.
In the case of GCACGACGACAAUAUCAUUTT against PEX3, the median seed-adjusted z-score is 0.142.
As to GGCGAUUAGGAAACAUGAATT against PRKX, the median seed-adjusted z-score is 0.0341.
For AGAUACUGGUAUUGCUCGATT against SNRPB, the median seed-adjusted z-score was -3.17 (active).
The same measure for CAACAAGUGUCUAAAUGUUTT against GNG11: 0.00609; for ACGCUGUCCUGGUUCUUCATT against DGAT2L3: 0.247.
With GUUAUGCCUUUAUUAAUUUTT against SF3B4, the median seed-adjusted z-score was -2.56 (active).
In the case of GACCAUGAAUUUCAUUGUATT against MYLK3, the median seed-adjusted z-score is 0.316.
The same measure for GUAUCAUGCCCAUCUGAAATT against ZMAT4: -0.0468; for CAACAGCACCAGUUUGACATT against NAGLU: -0.526.
The same measure for ACAUGAUCUUGGACCUGGATT against CSNK2B: -1.62 (active); for UCGUGUUCCUAGUCAUCUATT against TCIRG1: 0.123; for GGAAAGUUAUCAGGAUGCATT against SAG: 0.
The same measure for GCGUUAUCCUCACCUUCAATT against G6PD: 0.593; for GAAGGAGAAUGGUAUCACUTT against GPATCH4: -0.519; for GGUUCAUGUUUGCAAUCUUTT against POLR2B: -4.81 (active).
UGUCCACGGUUAAAAUUAUTT against CCL16: the median seed-adjusted z-score is -0.308.
As for GACCAGAUCUUUAAUCUCATT against RGS10, the median seed-adjusted z-score was 0.304.
To AUCCUUCCCUGAAUCAUCATT against KLRC2 belongs -0.472; to GCAUGUAAGAAUCCACAAUTT against ZNF187, 0.419.
